According to PubChem BioAssay (NCI):
Compounds without any hit were thinned out: in the full panel of roughly 79,000, 15% have a hit. Active and inactive are the calls of the source. Cut-off read from the data, not from the text of the source: active = growth inhibition above about 70%; inactive = the rest.

Assay: NCI Yeast Anticancer Drug Screen. Data for the rad18 strain (AID 177)
Conditions: S. cerevisiae rad18 mutant growth inhibition, active compounds read high
Protocol: Growth inhibition of yeast strains with defined genetic alterations is measured as a screen for potential anti-cancer activity. Selected strains with alterations in DNA damage repair or cell cycle control were exposed to compounds and growth inhibition was measured relative to vehicle treated controls. The strain used in this assay is rad18

Measured: growth inhibition

CC1(C)[C@@H]2CC[C@]1(C)[C@H](OC(=O)CSC#N)C2
inactive: at 1.2 µM 9% | at 3.7 µM 14% | at 11.0 µM 28%
active: at 33.0 µM 92% | at 100.0 µM 96%

CC(=O)Nc1ccc2c(c1)C(=Nc1ccc(C(=O)O)cc1)c1ccccc1-2
active: at 33.0 µM 85% | at 100.0 µM 96%
inactive: at 1.2 µM 5% | at 3.7 µM 15% | at 11.0 µM 47%

CN(C)CCn1c2c3ccccc3ccc2c2oc(=O)c3ccccc3c21
active: at 33.0 µM 94% | at 100.0 µM 91%
inactive: at 1.2 µM 0% | at 3.7 µM -7% | at 11.0 µM 53%

CCCCCCCCCCCC(=O)N(C)C
active: at 100.0 µM 98%
inactive: at 1.2 µM -9% | at 3.7 µM -4% | at 11.0 µM -7% | at 33.0 µM 15%

Cc1c(Cl)ccc2c1S(=O)(=O)c1cccc(Cl)c1-2
inactive: at 1.2 µM -18% | at 3.7 µM 2% | at 11.0 µM 6% | at 33.0 µM -1% | at 100.0 µM 7%

[O-][n+]1c2ccc(O)cc2nc2ccc(Cl)cc21
inactive: at 1.2 µM 7% | at 3.7 µM 23% | at 11.0 µM 47%
active: at 33.0 µM 79% | at 100.0 µM 82%

O=C1c2ccccc2C(=O)c2c(NC3CCCCC3)ccc(Nc3ccc(S(=O)(=O)O)cc3)c21
inactive: at 1.2 µM -2% | at 3.7 µM -13% | at 11.0 µM -1% | at 33.0 µM 40% | at 100.0 µM 46%

CC(=O)Nc1ccc(/C=C(\C#N)c2ccc(C)cc2)cc1
inactive: at 1.2 µM -18% | at 3.7 µM -9% | at 11.0 µM -17% | at 33.0 µM -3% | at 100.0 µM -16%
